Experimental findings from PubChem BioAssay (NCATS) are described below.

Unmarked numbers belong to inactive results. Results filed as inconclusive are left out. Active and inactive are the calls of the source. The call rests on the fitted dose curve; in most records, active means well fitted curve in the direction sought with a large enough effect; inconclusive means small, poorly fitted or top-dose-only effect, or another doubt; inactive means no such curve, though single readings can be large; an effect the other way counts as inactive or inconclusive.

The nature of assay [1]: Primary qHTS for inhibitors of nuclear receptor binding SET domain protein 2 (NSD2) in an RCH-ACV wild type WT cells (2C) (AID 1645877; further: nearly all actives have a fitted effect of over 70% in size; further: potency means the concentration at half of the fitted maximal effect; on activity change, negative = cell killing: on the % scale 0 is the no-effect control and ±100 the full control effect). (In general: In qHTS, concentration-response curves come from the screen itself.)
Assay [2] has as its target Glutathione peroxidase 1 (Homo sapiens) (UniProt P07203). Kind of assay: Primary qHTS Assay for Inhibitors of Recombinant Selenoprotein Glutathione Peroxidase 1 (GPX1) (AID 1845191). Further: nearly all actives have a fitted effect of over 65% in size. On activity, negative = inhibition: on the % scale 0 is the no-effect control and ±100 the full control effect. In outline: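 GR-coupled readout: NADPH consumption tracked by fluorescence, ex 340/em 450 nm, at t=0 and after 15 min at RT. Final mix 10 nM GPX1, 1 mM GSH, 0.5 mM CHP, 0.5 mM NADPH, 100 nM GR, 0.01% BSA, following 30 min enzyme–compound preincubation.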

The target in assay [3] is Phospholipid hydroperoxide glutathione peroxidase GPX4 (Homo sapiens) (UniProt P36969). The experiment in a line: Primary qHTS Assay for Inhibitors of Recombinant Selenoprotein Glutathione Peroxidase 4 (GPX4) (AID 1845192). Further: nearly all actives have a fitted effect of over 65% in size. On activity change, negative = inhibition: series mostly up to about 50 µM; on the % scale 0 is the no-effect control and ±100 the full control effect. In outline:
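Steps: GPX4 plus compound, 30 min RT; add GR/GSH/NADPH master mix; start with cumene hydroperoxide; read 340/450 nm fluorescence at 0 and 15 min. Finals were 200 nM GPX4, 1 mM GSH, 0.5 mM CHP, 0.5 mM NADPH, 100 nM GR.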

For assay [4], the target named is Luciferin 4-monooxygenase (Photinus pyralis) (UniProt P08659). The experiment in a line: Primary firefly luciferase (FLuc) qHTS assay for identification of artifact compounds. (AID 1845220). Further: nearly all actives have a fitted effect of over 60% in size.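 On activity change, negative = inhibition: series mostly up to about 54 µM; plate controls were DMSO vehicle for no effect and no enzyme for full effect.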 In outline:
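Titrated compounds were incubated 15 min at RT, protected from light, with luciferin and ATP at 10 uM; reaction started with 10 nM FLuc, luminescence imaged at 5 min, and concentration-response fitted by Hill equation.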

A short description of assay [5]: Primary fluorescence-based thiol-reactive (MSTI) qHTS assay for identification of artifact compounds. (AID 1845221). Further: nearly all actives have a fitted effect of over 65% in size. Further: potency means the concentration at half of the fitted maximal effect.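 On activity change, negative = thiol reactive: series mostly up to about 54 µM; thiol-reactive compounds lower the probe fluorescence signal.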 In outline:
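Reactivity toward the thiol probe MSTI (4 uM) is scored by fluorescence at Ex/Em 525/598 nm after 1 h at room temperature. Acetyl-MSTI and MSTI define the activity scale.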

Assay [6] deals with Nanoluciferase (engineered Oplophorus gracilirostris luciferase). Kind of assay: Primary Nanoluciferase (NLuc) qHTS assay for identification of artifact compounds. (AID 1845222).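 Further: NLuc secreted into diluted conditioned medium of S16 cells; series mostly up to about 54 µM; 0% = DMSO and -100% = no enzyme.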 In outline: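 qHTS format, against NLuc in S16 cell-conditioned medium. Nano-Glo substrate 1:100 was added after 15 min at room temperature. Luminescence was taken after a further 5 min.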

Chain of Phospholipid hydroperoxide glutathione peroxidase GPX4 (Homo sapiens) (P36969 whole entry, looked up): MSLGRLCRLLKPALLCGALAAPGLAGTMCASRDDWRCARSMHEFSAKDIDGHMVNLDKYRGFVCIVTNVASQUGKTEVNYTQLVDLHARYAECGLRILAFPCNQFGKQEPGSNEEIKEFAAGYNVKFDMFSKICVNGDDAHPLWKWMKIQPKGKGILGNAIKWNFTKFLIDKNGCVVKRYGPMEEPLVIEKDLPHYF
Chain of Glutathione peroxidase 1 (Homo sapiens) (P07203 whole entry, looked up): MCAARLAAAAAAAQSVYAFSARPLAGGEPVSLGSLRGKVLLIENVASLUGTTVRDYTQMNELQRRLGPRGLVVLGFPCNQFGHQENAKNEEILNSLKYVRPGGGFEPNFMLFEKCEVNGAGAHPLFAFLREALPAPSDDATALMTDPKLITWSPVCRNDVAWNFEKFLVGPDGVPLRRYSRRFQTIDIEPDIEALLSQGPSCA

In the case of `CC(=O)O[C@H]1CC(C)(C)CC2[C@@]13[C@H](O)C[C@]1(C)[C@@]2(CCC2[C@@]4(C)CC[C@H](O[C@@H]5OC[C@H](O[C@@H]6O[C@H](CO)[C@@H](O)[C@H](O)[C@H]6O[C@@H]6OC[C@@H](O)[C@H](O)[C@H]6O)[C@H](O)[C@H]5O[C@@H]5O[C@H](CO)[C@@H](O)[C@H](O)[C@H]5O)C(C)(C)C4CC[C@]21C)O[C@@H]3O` (stereo partly specified), the Potency in assay [1] was 1.09 µM (active). Also, the Potency result in assay [2] and in assay [3] was “inactive” throughout. Also, the activity change, negative = inhibition in assay [4] was -0.127% [at 11.6 µM]. In assay [5], the activity change, negative = thiol reactive is 93.4% [at 11.5 µM]. In assay [6], the activity, negative = inhibition is 2.06% [at 11.6 µM].

Consider `C[C@H](N)C(=O)N[C@@H](Cc1ccc(O)cc1)C(=O)N1CCC[C@H]1C(=O)NCC(=O)N[C@@H](CCCCN)C(=O)N[C@@H](Cc1ccccc1)C(N)=O`, for which, in assay [1], the outcome was “inactive [at 9.23 µM]”. For the same molecule, the activity, negative = inhibition in assay [2] was 0.372% [at 9.52 µM]; in assay [6], 4.39% [at 11.6 µM]. The activity change, negative = inhibition in assay [3] is -6.9% [at 9.73 µM]; in assay [4] it was 3.15% [at 11.6 µM]. Further, the activity change, negative = thiol reactive in assay [5] was -3.19% [at 11.5 µM].

In the case of `COc1c2c(c(C)c3c1C(=O)OC3)OC1(C)CC(O)C34OC(OC)(CC(OC(C)=O)C3(C)C1C2)OC4(C)C` (stereo unspecified), the Potency entry in assay [1], in assay [2], in assay [3], in assay [4], in assay [5] and in assay [6] was “inactive” throughout.

`CC1(C)CCC2(C(=O)OC3OCC(O)C(O)C3O)CCC3(C)C(=CCC4C5(C)CC(O)C(OC6OC(COC7OCC(O)C(O)C7O)C(O)C(O)C6O)C(C)(C)C5CCC43C)C2C1` (stereo unspecified): the activity change, negative = cell killing in assay [1] is -0.57% [at 9.23 µM]. Further, the Potency result in assay [2] and in assay [3] was “inactive” throughout. Also, the outcome in assay [4] was “inactive [at 11.6 µM]”. Also, in assay [5], the activity change, negative = thiol reactive is -15.2% [at 11.5 µM]. Besides, the activity, negative = inhibition in assay [6] was 0.507% [at 11.6 µM].

On to `O=C(Nc1ccc(-c2ccncc2)cc1)N[C@H](CO)c1ccccc1`, for which the Potency in assay [1] is 23 µM (active). In addition, the Potency entry in assay [2], in assay [3], in assay [4], in assay [5] and in assay [6] was “inactive” each time.

For `CC1OC(OC2CCC3(C)C(CCC4(C)C3CC=C3C5CC(C)(C)CCC5(C(=O)OC5OC(CO)C(O)C(O)C5O)CCC34C(=O)O)C2(C)C)C(O)C(O)C1O` (stereo unspecified), the Potency result in assay [1], in assay [2], in assay [3], in assay [4], in assay [5] and in assay [6] was “inactive” each time.

As to `C[C@@H]1CC[C@]2(C(=O)O[C@@H]3O[C@H](CO)[C@@H](O)[C@H](O)[C@H]3O)CC[C@]3(C)C(=CCC4[C@@]5(C)C[C@@H](O)[C@H](O)[C@@](C)(C(=O)O[C@H]6[C@H](O)C[C@@]7(C)C(CC[C@]8(C)C7CC=C7[C@H]9[C@](C(=O)O[C@@H]%10O[C@H](CO)[C@@H](O)[C@H](O)[C@H]%10O)(CC[C@@H](C)[C@@]9(C)O)CC[C@]78C)[C@@]6(CO)C(=O)O)C5CC[C@]43C)[C@@H]2[C@]1(C)O` (stereo partly specified), in assay [1], the activity change, negative = cell killing was 0.118% [at 9.23 µM]. Besides, in assay [2], the outcome is “inactive [at 9.52 µM]”. Besides, the activity change, negative = inhibition in assay [3] was -0.473% [at 9.73 µM]; in assay [4], 0.17% [at 11.6 µM]. Moreover, the activity change, negative = thiol reactive in assay [5] is -3.19% [at 11.5 µM]. Besides, in assay [6], the activity, negative = inhibition is -2.05% [at 11.6 µM].

Regarding `COC1CC(O[C@H]2CC[C@@]3(C)C(=CC[C@]4(O)C3[C@H](OC(C)=O)[C@@H](OC(=O)c3ccccc3)[C@]3(C)[C@@H](C(C)=O)CC[C@@]34O)C2)OC(C)C1OC1CC(OC)C(OC2CC(OC)C(OC3OC(C)C(OC4OC(CO)C(O)C(O)C4O)C(OC)C3O)C(C)O2)C(C)O1` (stereo partly specified), the activity change, negative = cell killing in assay [1] is -8.43% [at 9.23 µM]. Also, the outcome in assay [2] is “inactive [at 9.52 µM]”; in assay [4] it was “inactive [at 11.6 µM]”. The activity change, negative = inhibition in assay [3] is -9.45% [at 9.73 µM]. For the same molecule, the activity change, negative = thiol reactive in assay [5] was 29.9% [at 11.5 µM]. Also, in assay [6], the activity, negative = inhibition is 2.42% [at 11.6 µM].

On to `CC(C)=CCC/C(C)=C/CO[C@@H]1O[C@H](CO)[C@@H](OC(=O)/C=C/c2ccc(O)cc2)[C@H](O[C@@H]2O[C@@H](C)[C@H](O)[C@@H](O)[C@H]2O)[C@H]1O`, for which the Potency entry in assay [1], in assay [2], in assay [3], in assay [4], in assay [5] and in assay [6] was “inactive” throughout.

For the molecule `C=C1C(=O)O[C@@H]2[C@H]1CCC(C)=C1CCC(=O)O[C@]12C`, the results for the Potency in assay [1] and in assay [5] were 4.09 µM (active) and 18.9 µM (active), respectively. The Potency entry in assay [2], in assay [3], in assay [4] and in assay [6] was “inactive” each time.

Take `CCCN1CCN(c2ccc(C(=O)NC3(C(=O)NCC#N)CCCCC3)cc2)CC1`: the Potency entry in assay [1], in assay [2], in assay [3], in assay [4], in assay [5] and in assay [6] was “inactive” in each case.

Take `Cn1cc(S(=O)(=O)c2ccc(Cl)cc2)c2cccc(N3CCNCC3)c21`: in assay [1], the Potency was 11.5 µM (active). For the same molecule, the Potency result in assay [2], in assay [3], in assay [4], in assay [5] and in assay [6] was “inactive” throughout.

For `CC1=CC(=O)[C@H]2C(C)(C)CCC[C@]2(C)[C@@]1(O)CO`, the Potency result in assay [1], in assay [2], in assay [3], in assay [4], in assay [5] and in assay [6] was “inactive” throughout.

Take `COc1ccc([C@@H]2OC[C@H]3[C@@H]2CO[C@@H]3c2ccc(OC3OC(CO)C(O)C(O)C3O)c(OC)c2)cc1OC` (stereo partly specified): the Potency result in assay [1], in assay [2], in assay [3], in assay [4] and in assay [6] was “inactive” each time. Further, the Potency in assay [5] was 8.22 µM (active).

In the case of `CC(=O)O[C@@](C)(C(=O)/C=C/C(C)(C)O)[C@H]1[C@H](O)C[C@@]2(C)[C@@H]3CC=C4[C@@H](C=C(O)C(=O)C4(C)C)[C@]3(C)C(=O)C[C@]12C`, the Potency in assay [1] was 0.282 µM (active). The Potency result in assay [2], in assay [3], in assay [4], in assay [5] and in assay [6] was “inactive” each time.

Consider `C[C@@H]1O[C@@H](O[C@H]2[C@H](O)[C@@H](C(=O)O)O[C@@H](O[C@H]3CC[C@@]4(C)C(CC[C@]5(C)C4CC=C4C6CC(C)(C)CC[C@]6(C(=O)O)CC[C@]45C)C3(C)C)[C@@H]2O[C@@H]2OC[C@@H](O)[C@H](O)[C@H]2O)[C@H](O)[C@H](O)[C@H]1O` (stereo partly specified), for which the outcome in assay [1] is “inactive [at 9.23 µM]”. For the same molecule, the Potency entry in assay [2] and in assay [3] was “inactive” each time. Also, the activity change, negative = inhibition in assay [4] is 1.83% [at 11.6 µM]. Also, in assay [5], the activity change, negative = thiol reactive was 129% [at 11.5 µM]. Further, in assay [6], the activity, negative = inhibition was 0.398% [at 11.6 µM].
